RORg inh = qHTS for inhibitors of ROR gamma transcriptional activity | Nuclear receptor ROR-gamma (Mus musculus), P51450 | Drosophila S2 Gal4-RORgamma UAS-luciferase reporter, 20 h | Potency, µM (titrated, usually from 53.6 µM), for the others: top-dose activity change, negative = inhibition, hits mostly inhibitors | 310,000 compounds, 5.4% hits | AID 2551, 2010; also: potency is read from the fitted curve at half-maximal effect; % is scaled to controls: 0 for no effect and ±100 for the full control effect; nearly all actives have a fitted effect of over 60% in size
Target sequence (P51450 whole entry, looked up, the tested form may be a part): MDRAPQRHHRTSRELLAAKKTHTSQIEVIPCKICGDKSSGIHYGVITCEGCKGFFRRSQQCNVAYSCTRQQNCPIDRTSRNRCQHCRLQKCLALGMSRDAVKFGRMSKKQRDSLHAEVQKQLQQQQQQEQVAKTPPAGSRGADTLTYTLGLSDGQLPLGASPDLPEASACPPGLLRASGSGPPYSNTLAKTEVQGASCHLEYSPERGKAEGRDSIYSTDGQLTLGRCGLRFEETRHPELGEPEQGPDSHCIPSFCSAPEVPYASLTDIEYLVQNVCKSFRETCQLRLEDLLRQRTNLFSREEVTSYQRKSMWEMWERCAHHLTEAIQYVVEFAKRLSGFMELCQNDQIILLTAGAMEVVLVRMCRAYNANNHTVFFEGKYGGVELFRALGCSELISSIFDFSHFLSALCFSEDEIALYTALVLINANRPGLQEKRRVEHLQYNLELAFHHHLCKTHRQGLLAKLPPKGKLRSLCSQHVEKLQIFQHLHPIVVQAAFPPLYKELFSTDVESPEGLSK
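Drosophila Schneider cells stably carrying a metallothionein-driven Gal4 DBD–ROR gamma fusion and a UAS-Photinus luciferase reporter were exposed to compound for 1 hr, then induced with copper sulfate (700 uM final) for 20 hr at ambient temperature before luminescence reading.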
MCF10A rereplic = A quantitative high throughput screen for small molecules that induce DNA re-replication in MCF 10a normal breast cells. AID 624296, 2012. Potency, µM (doses to about 46.1 µM), for inactives: at the highest dose activity, positive = re-replication, hits mostly activators. MCF 10A DNA re-replication, Hoechst nuclear intensity, 48 h. 350,000 compounds, 2.9% hits; also: potency is read from the fitted curve at half-maximal effect; % of control where 0% means no effect; nearly all actives have a fitted effect of over 50% in size
VP16 counter = VP16 counterscreen qHTS for inhibitors of ROR gamma transcriptional activity | Drosophila S2 Gal4-VP16 UAS-luciferase, luminescence, 20 h | Potency, µM (highest dose often 53.6 µM), inactives show top-dose activity, negative = inhibition, hits mostly inhibitors | 310,000 compounds, 3.5% hits | AID 2546, 2010;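 also: Gal4-VP16 expression switched on by copper sulfate through the metallothionein promoter; potency is read from the fitted curve at half-maximal effect; % is scaled to controls: 0 for no effect and ±100 for the full control effect; nearly all actives have a fitted effect of over 50% in size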
IL1B secr inh = qHTS for Inhibitors of Inflammasome Signaling: IL-1-beta AlphaLISA Primary Screen; THP-1 LPS/ATP IL-1B secretion, AlphaLISA, 16 h; hits give low values; activity change, % at 57.5 µM; 360,000 compounds, 4.7% hits; AID 743279, 2014; in the data active = activity change below about -50%; inconclusive = mostly about -30% to -49%; also: % is scaled to controls: 0 for no effect and ±100 for the full control effect
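Secreted IL-1B measured by AlphaLISA bead assay after 16 h compound exposure of THP-1 cells; compounds (final up to 57.5 uM) added 1 h before LPS (250 ng/mL) and ATP (1.25 mM) stimulation; lower signal means less secretion.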
SW480 rerep = A quantitative high throughput screen for small molecules that induce DNA re-replication in SW480 colon adenocarcinoma cells; Potency, µM (top dose mostly 46.1 µM), inactives show top-dose re-replication activation, actives largely listed as activators; 340,000 compounds, 1.8% hits; SW480 DNA re-replication, Hoechst DNA content imaging, 48 h; also: potency is read from the fitted curve at half-maximal effect; % of control where 0% means no effect; nearly all actives have a fitted effect of over 55% in size
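Compounds, transferred as 23 nL by pin tool, were incubated with cells for 48 hr; DNA content per nucleus was then quantified by Hoechst staining and fluorescence plate imaging.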
Numbers without * were called inactive; i = inactive; u = inconclusive; x = no result given; [ ] = dose if it differs, or a comment. Shown are actives, neighbours in structure and some others; about 11% of the full set was active somewhere. Unless noted, calls follow the shape of the dose curve; as a rule, active = well fitted curve in the direction sought with a large enough effect; inconclusive = small, poorly fitted or top-dose-only effect, or another doubt; inactive = no such curve, though single readings can be large; an effect the other way counts as inactive or inconclusive.

SMILES | RORg inh | MCF10A rereplic | VP16 counter | IL1B secr inh | SW480 rerep
Cc1cc(C(=O)Nc2ccc(Cl)cc2)c(C)n1Cc1cccs1 | u | u | -24.3% | x | u
Cc1ccc(C(=O)N/N=C/c2cc(C)n(-c3ccc(Br)cc3)c2C)cc1[N+](=O)[O-] | 0.398µM* | 9.8% | 1.41µM* | -20.0 | 1.5%
COc1ccc(NS(=O)(=O)c2cccc(C(=O)N3CCCC3)c2)cc1 | x | 7.6% | x | 11.4 | -1.7%
C/C(=C\C(=S)Nc1ccccc1)Nc1ccc2ccccc2c1 | 5.62µM* | u | 3.55µM* | 9.6 | u
CC(C)c1ccc(NC(=S)NN2CCOCC2)cc1 | 8.91µM* | -2.4% | u | -3.4 | -8.6%
Cc1cc(NCCCn2ccnc2)n2nc(-c3ccc(Cl)cc3)cc2n1 | u | 7.8% | u | -65.4* | -4.4%
COCCN(CCOC)c1nc(C)nc2c1nc(-c1ccccc1)n2CCN(C)C | -15.9% | x | 14.9% | x | x
Cc1ccccc1OCC(=O)N/N=C/c1ccc2c(c1)OCCO2 | -37.2% | 11.6µM* | u | 0.0 | u
COc1cccc(N2CCN(C(=O)c3ccc(CS(=O)c4ccccc4Cl)o3)CC2)c1 (configuration not stated) | -7.4% | 17.2% | -2.7% | 55.2 | 0.517µM*
COc1cccc(CC2(CO)CCN(Cc3ccc4cccc(F)c4n3)CC2)c1 | 1.2% | 4.9% | 4.3% | -71.4* | -6.8%
CC1(C)CCC2=C(O1)c1ccccc1C(=O)C2=O | 2.51µM* | x | 5.62µM* | x | x
CCOC(=O)CNC(=O)O[C@H]1C(=O)c2cc(OC)ccc2O[C@@H]1c1ccc(OC)c(Br)c1 | -0.1% | x | -3.2% | x | x
Cc1csc(NC(=O)c2cc3c(C)nn(Cc4ccccc4Cl)c3s2)n1 | u | 10.3µM* | u | 6.1 | u
CC(C)CNC(=S)N1CCC(Cc2ccccc2)CC1 | 10µM* | 4.8% | u | -23.6 | 15.6%
O=C(CCCC(=O)NN=Cc1ccc(Cl)cc1Cl)NN=Cc1ccc(Cl)cc1Cl | x | 1.2% | x | 5.5 | 1.3%
Cc1ccc2nc(N3CCN(C(=O)c4ccc(F)cc4)CC3)c(C#N)cc2c1 | u | 12.0% | u | -10.4 | -9.0%
CCN(CC)c1ccc(-c2nnc(SCC(=O)Nc3ccccc3C#N)n2-c2ccccc2)cc1 | 17.8µM* | 26.8% | -25.3% | -3.9 | 9.6%
O=C(NCCCO)c1cc2c([nH]c3ccccc32)c(-c2ccccc2)n1 | -2.1% | 11.0% | -1.2% | -88.3* | -8.8%
CC(=O)OCC1OC(C#Cc2ccccc2)C=CC1O (configuration not stated) | 6.1%[10 µM] | x | 3.1%[10 µM] | x | x
COc1cc(Br)cc(/C=N/NC(=O)Cc2ccc(C(F)(F)F)cc2[N+](=O)[O-])c1O | 0.141µM* | u | 0.355µM* | 76.2 | 23.6%
O=C(Nc1ccc(Cl)cc1)c1nc[nH]c1C(=O)NCCN(CCNC(=O)c1[nH]cnc1C(=O)Nc1ccc(Cl)cc1)CCNC(=O)c1[nH]cnc1C(=O)Nc1ccc(Cl)cc1 | x | -44.2% | x | -21.8 | -48.5%[9.22 µM]
C=CCNC(=S)Nc1ccc(C(N)=O)cc1 | -0.2% | -3.1% | -2.3% | -1.3 | -1.5%
Cc1ccc(C(=O)NCC(=O)NCC(c2cccs2)N(C)C)cc1C (configuration not stated) | x | 2.0% | x | 9.3 | -2.7%
Cc1ccc(-n2ncc3c2CC(C)(C)CC3NC(=O)c2ccncc2)cc1 (configuration not stated) | u | 5.0% | -6.9% | i | -6.2%
COc1cccc(C(=O)Nc2nc(-c3ccccc3)c(-c3ccccc3)o2)c1 | 2.51µM* | 13.7% | 3.16µM* | 75.7 | u
SMILES | RORg inh | MCF10A rereplic | VP16 counter | IL1B secr inh | SW480 rerep
CCc1c(C)c2ccc(OCC(=O)NCC3CCC(C(=O)O)CC3)cc2oc1=O (configuration not stated) | -21.3% | -3.3% | -13.1% | 14.2 | -5.5%
CCOC(=O)N1CCN(S(=O)(=O)c2ccc(C(=O)N(CCCN(C)C)c3nc4ccc(CC)cc4s3)cc2)CC1 | -10.8% | 10.1% | -17.9% | -61.8* | u
CCOc1ccc2nc(NCCCNS(=O)(=O)c3ccccc3)c(C#N)cc2c1 | -26.3% | 2.91µM* | 6.0% | 0.0 | 7.31µM*
Cc1nn(Cc2ccccc2Cl)c(C)c1C(=O)N1CCN(c2ccccc2)CC1 | 20.1% | 15.3% | 5.1% | -15.4 | 4.3%
O=C(OCC12CC3CC(CC(C3)C1)C2)c1ccc(NCc2cc(O)ccc2O)cc1 | x | 25.2% | x | -51.8* | u
Cc1cc(C)c(S(=O)(=O)N2CCN(C(=O)c3ccc4c(c3)OCO4)CC2)c(C)c1 | u | 9.4% | -3.6% | -60.0* | 7.8%
CSc1nc(=S)cc(C)[nH]1 | u | 4.2% | -5.8% | 12.8 | u
C=CC[C@@H]1C=C[C@@H](O/N=C2/[C@H]3O[C@@H]3[C@@H](O)[C@H]3[C@H]2CCn2c(=O)n(-c4ccccc4)c(=O)n23)[C@@H](CO)O1 | 27.3%[10 µM] | x | -4.1%[10 µM] | x | x
O=C(N/N=C/c1cc([N+](=O)[O-])ccc1O)c1ccncc1 | u | 15.5% | 4.0% | 141.8 | u
C/C(=C/c1ccccc1)C(=O)N1CCN(c2ccccc2F)CC1 | 31.6% | -12.2% | -1.4% | 25.5 | -6.8%
CC1=CC(C)(C)N2C(=O)C(=O)c3cc(OC(=O)c4ccco4)cc1c32 | 34.2% | u | 11.2% | 38.0 | 1.3µM*
COc1ccc(/C=N/n2c(=O)[nH]c3c([nH]c4ccc(C)cc43)c2=O)cc1CN1CCOCC1 | -31.4% | 4.1% | -5.7% | 0.4 | -6.9%
O=C(Nc1ccc2oc(=O)ccc2c1)c1ccc(-c2cccc(Cl)c2)o1 | 13.0% | 2.4% | 0.2% | -26.8 | u
COc1cccc(CNC(=O)[C@@H]2CCCN2C(=O)[C@H]2CCCCN2C(=O)c2cccc(Cl)c2)c1 | x | x | x | -19.8 | x
O=C(NNC(=S)NCc1ccccc1)c1ccc(Br)o1 | 8.91µM* | 5.0% | -23.1% | 32.0 | -23.5%
O=C1CS/C(=N/N=C\c2ccn[nH]2)N1 | 10µM* | 1.7% | u | 9.5 | 1.5%
CCCCCCNC(=O)c1cn(CC)c2cc(N3CCN(C)CC3)c(F)cc2c1=O | 11.2µM* | u | 12.6µM* | -55.0* | u
CC1=C(C(=O)OCC(C)C)C(c2cccs2)NC(=S)N1 (configuration not stated) | 11.2µM* | 8.3% | 2.51µM* | u | 0.9%
CC(C)(C)NC(=O)c1cccc(NC(=O)c2ccc3c(c2)C(=O)N(C(C)(C)C)C3=O)c1 | u | u | -23.4% | -96.0* | 3.2%
CCc1nc(SCC(=O)Nc2ccc(Br)cn2)n[nH]1 | -24.7% | x | -3.2% | x | x
Nc1c(C(=O)Nc2ccccc2Cl)nnn1-c1ccc2c(c1)OCCO2 | 0.0562µM* | u | u | -15.3 | -13.1%
Cc1ccnc(NC(=S)NC(=O)/C=C/c2ccco2)c1 | 7.08µM* | u | 1.78µM* | 43.8 | u
C=CCNc1nc(Nc2ccc([N+](=O)[O-])cc2)nc(OC)n1 | 1.6% | -1.7% | 8.0% | -19.0 | -1.3%
CCOc1ccccc1-c1cc(C(=O)N/N=C/c2cccnc2)c2ccccc2n1 | x | 16.5% | x | -5.9 | 4.5%
CCOc1ccc(/C=N/NC(=O)c2nnn(-c3nonc3N)c2-c2cccs2)cc1 | -33.1% | 9.4% | -5.9% | -0.5 | 23.3%
